Assay results reported in PubChem BioAssay (NCI).
About 79,000 compounds went through this panel and 15% of them were active in at least one assay; those are over-represented in the sample as a whole. Values without a mark were called inactive. Calls of active or inactive are those of the source. Cut-off read from the data, not from the text of the source: active = growth inhibition above about 70%; inactive = the rest.

Experiment: NCI Yeast Anticancer Drug Screen. Data for the mec2-1 strain (AID 157)
Details: S. cerevisiae mec2-1 strain, at 50.0 µM, active compounds read high
How it was run: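 Vehicle-treated cultures served as reference for growth inhibition of compound-exposed mec2-1 yeast.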

SMILES | growth inhibition
Cn1c(N)c(C(=O)/C=C/c2ccccc2)c(=O)n(C)c1=O | -17.5%
CCc1c(CBr)c(=O)[nH]c2ccccc12 | -8.1%
CN1CCCC1 | 8.8%
COc1ccccc1N=Nc1c(O)n(-c2ccccc2C)c(=S)n(-c2ccccc2OC)c1=O | -9.7%
C=CCC12CC(O)C(O)CC1(OC)OC(c1cc(OC)c(OC)c(OC)c1)C2C (stereo not given) | -8.75%
Cc1ccccc1NC(=O)CS | 31.9%
COc1ccc(N=C2[Se]C(=NC(=O)c3ccccc3)N(c3ccc(OC)cc3)C2=Nc2ccc(OC)cc2)cc1 | -25.5%
Cc1cccnc1NCc1ccccn1 | -0.9%
Cc1csc2c1-n1cccc1C2=O | 1%
CCn1cc(C(=O)O)c(=O)c2ccc(-c3ccncc3)cc21 | 8.7%
Cc1cccc(C(=O)O)c1N | -5.25%
C/C=C(\C)c1cc(O)c(C)c2c1Oc1cc(O)c(Cl)c(C)c1C(=O)O2 | 94.8% (active)
CCN(CC)c1cc2c(cc1Br)-c1ccccc1C2=O | -2.9%
CC1(C)CC(C)(C)CC(O)(C2(O)CC(C)(C)CC(C)(C)C2)C1 | 0.35%
Nc1nc(Br)nc2ncn(C3CC(O)C(CO)O3)c12 (stereo not given) | 3.8%
C/C(=N\NC(N)=O)c1sc(-c2nc(C)c(/C(C)=N/NC(N)=O)s2)nc1C | 22.8%
O=C1c2ccccc2C(=O)N1Cl | -4.75%
NC(=O)C(NN=C1c2ccccc2-c2ccccc21)(c1ccccc1)c1ccccc1 | -0.2%
O=C(Cc1ccccc1)c1c[nH]c2c(O)ccc(O)c12 | -9.25%
CCCCCC(CN(C)C)C(O)CCc1ccc(Cl)c(Cl)c1 (stereo not given) | 79.2% (active)

SMILES | growth inhibition
Cc1cccc(C(C)C)c1NC(=O)/C(Cc1c([N+](=O)[O-])cccc1[N+](=O)[O-])=N/NC(=O)CC#N | -3.6%
CC1c2c(cc(=O)n(C)c2O)C(=O)N1C (stereo not given) | 0.7%
CN(C)c1ccc(/C=C/C=C(/C#N)c2ccccc2)cc1 | 8.5%
Cc1nc(-c2nc(C)c(C(=O)NNC(=O)C[n+]3ccccc3)s2)sc1C(=O)NNC(=O)C[n+]1ccccc1 | 10.6%
C/C(=N/NC(=S)N1CCCCCC1)c1ccccc1O | -40.4%
CCCCCCC(=O)c1ccco1 | -18.6%
NC1CCCCC1N.O=NN1CCCCCC1(P(=O)([O-])[O-])P(=O)([O-])[O-].[Na+].[Pt+2] | 20%
NNC(=O)C1C2C=CC(C2)C1C(=O)NN (stereo not given) | -8.05%
CCOC(=O)C(=O)c1cn(C)c(=O)n(C)c1=O | 2.85%
CC(C)(C)OC(=O)NCCNC(=O)OCc1ccccc1 | -12.2%
O=[N+]([O-])c1ccc(Oc2cccc3ccccc23)c([N+](=O)[O-])c1 | 8.55%
CCOC(=O)C(=O)C(C(=O)OCC)C(C)C(=O)OCC (stereo not given) | -8.3%
O=C1C2=C(CCCC2)Nc2cccc3ncn1c23 | -39%
CC(C)/C=N/N=C/C(C)C | 9.7%
COC(=O)C1CC2(C(=O)OC)CC(C(=O)OC)(CC(C(=O)OC)C2=O)C1=O (stereo not given) | -0.15%
Cc1nc2ccccc2c(=O)n1/N=C\c1ccc2c(c1)CCC2 | -5.5%
Nc1cccc(Nc2nc3ccccc3nc2NS(=O)(=O)c2ccccc2)c1 | 22.6%
BrCCCOc1ccccc1Br | -11.2%
CNC(=O)Nc1ccc(C(=O)OCC(C)C)cc1 | 8.7%
C=C(C)CNCC(=C)C | 14.1%
